Experimental data taken from PubChem BioAssay (Tox21).
Active and inactive are the calls of the source. Calls come from the whole dose curve; as a rule, active = well fitted curve in the direction sought with a large enough effect in the repeat runs; inconclusive = weak or mixed curves; inactive = flat fitted curve, though single readings scatter.

Test: qHTS assay to test for compound auto fluorescence at 460 nm (blue) in HEK293 cells (AID 720678)
Settings: blue autofluorescence 405/460 nm; series mostly up to 91.3 µM
Text: National Center for Advancing Translational Sciences [NCATS]
NIH Chemical Genomics Center [NCGC]
U.S. Environmental Protection Agency [EPA]
National Institutes of Environmental Health Sciences [NIEHS]
National Toxicology Program [NTP]
U.S. Food and Drug Administration [FDA]
Compound auto fluorescence often interferes with screening of the compound library against various biological targets and signaling pathways. Some of these compounds may have fluorophoric properties. Such properties may interfere with the assay outputs resulting in false positives and/or negatives. To decrease such complications and ensure the compound activities are relevant in terms of biological response, the Tox21 10K compound library was screened for auto fluorescence.
From the fluorophores used as reporter signals in our screening assays, the auto fluorescence equivalencies of compounds against three fluorophores have been evaluated: Triamterene, Fluorescein and Rose Bengal sodium for blue, green and red fluorescence, respectively. The fluorescence intensities were measured using Excitation/Emission wavelengths at 405/460nm, 485/535nm and 540/590nm for blue, green and red labels, respectively. This assay includes the blue fluorescence data.
Tox21 Assay Protocol Summary:
2,000 HEK293 cells in 5 uL of culture medium containing 10% dialyzed FBS per well were dispensed into black wall/clear bottom 1536-well plates using a Multidrop Combi Dispenser (Thermo Scientific). The assay plates were incubated for 4-5 hr at 37C to allow cell attachment to the well bottom, followed by the transfer of 23 nL compound or DMSO vehicle by a pintool work station (Kalypsys, San Diego, CA). After the assay plates were incubated overnight at 37C and 5% CO2, fluorescence intensities in the assay plates were measured by an Envision (PerkinElmer, Shelton, CT) plate reader using three labels for measuring blue, green and red fluorescence at […] 460, 535 and 590nm respectively.
% is set by controls: 0 for no effect and ±100 for the full control effect.

Compound | outcome | fluorescence, % of triamterene
CCCCOC(=O)c1ccccc1C(=O)OCc1ccccc1 | inactive | 
O=C(CCl)c1ccc(Cl)cc1Cl | inactive | 
O=C(O)c1ccccc1C(=O)Nc1cccc2ccccc12 | inactive | 
CC(=O)C(C)(C)C | inactive | 
C=CCN1CC[C@]23c4c5ccc(O)c4O[C@H]2C(=O)CC[C@@]3(O)[C@H]1C5 | inactive | 
Clc1cc(C(Cl)(Cl)Cl)cnc1Cl | inactive | 
Cc1c(F)c(F)c(COC(=O)C2C(/C=C(\Cl)C(F)(F)F)C2(C)C)c(F)c1F (stereo not given) | inactive | 
Nc1nc(N)nc(N)n1 | inactive | 
COC(=O)C(Cl)C(=O)OC | inactive | 
CO[C@@H]1[C@H](OC(=O)NC(=O)CCl)CC[C@]2(CO2)[C@H]1[C@@]1(C)O[C@@H]1CC=C(C)C |  | 0.0741% [at 18.6 µM] (inactive)
COCC(C)N(C(=O)CCl)c1c(C)csc1C (stereo not given) | inactive | 
Cn1cc[n+](C)c1 (tested in a mixture with another compound) | inactive | 
Nc1ccc([N+](=O)[O-])cc1[N+](=O)[O-] | inactive | 
COC(N)=O | inactive | 
CO/C=C(/C(=O)OC)c1ccccc1COc1cccc(C(F)(F)F)n1 | inactive | 
OCCCBr | inactive | 
C=CC(=O)NCNC(=O)C=C | inactive | 
CCOP(=S)(OCC)Oc1cc(Cl)c(Br)cc1Cl | inactive | 
c1ccoc1 | inactive | 
Clc1ccc(C2(Cn3cncn3)CC(Br)CO2)c(Cl)c1 (stereo not given) | inactive | 

Compound | outcome | fluorescence, % of triamterene
O=Cc1ccc(Cl)cc1Cl | inactive | 
CCBr | inactive | 
C=CC(=O)OCC(C)O (stereo not given) | inactive | 
CN1C(=O)NC(=O)C(C)(C2=CCCCC2)C1=O (stereo not given) | inactive | 
II | inactive | 
Brc1ccccc1 | inactive | 
Cl/C=C\C[N+]12CN3CN(CN(C3)C1)C2 | inactive | 
CC(=O)c1cc2c(cc1C)C(C)(C)C(C)CC2(C)C (stereo not given) | inactive | 
CN1C[C@H](CNC(=O)OCc2ccccc2)C[C@@H]2c3cccc4c3c(cn4C)C[C@H]21 | inactive | 
C/C(=C\c1ccccc1)[N+](=O)[O-] | inactive | 
COC(=O)C(Br)CBr (stereo not given) | inactive | 
BrCCCCBr | inactive | 
Clc1cc(Cl)c(Cl)c(Cl)c1 | inactive | 
CCCN(CCCl)c1c([N+](=O)[O-])cc(C(F)(F)F)cc1[N+](=O)[O-] | inactive | 
O=Cc1ccc2c(c1)OCO2 | inactive | 
CCCN(CCC)c1c([N+](=O)[O-])cc(S(C)(=O)=O)cc1[N+](=O)[O-] | inactive | 
CCCN(CC1CC1)c1c([N+](=O)[O-])cc(C(F)(F)F)cc1[N+](=O)[O-] | inactive | 
IC(I)=C(I)I | inactive | 
Oc1ccc(Cl)c(Cl)c1Cl | inactive | 
O=C(C(Cl)(Cl)Cl)C(Cl)(Cl)Cl | inactive | 
